This is an account of results in the supplement of paper PMC10849652.

About 7,900 targets were measured; listed, in parts, are those with a hit and a random draw of the rest. About 0.6% of all pairs of compound and target were hits.

Chain of UniProt Q92604 (Q92604 whole entry, looked up): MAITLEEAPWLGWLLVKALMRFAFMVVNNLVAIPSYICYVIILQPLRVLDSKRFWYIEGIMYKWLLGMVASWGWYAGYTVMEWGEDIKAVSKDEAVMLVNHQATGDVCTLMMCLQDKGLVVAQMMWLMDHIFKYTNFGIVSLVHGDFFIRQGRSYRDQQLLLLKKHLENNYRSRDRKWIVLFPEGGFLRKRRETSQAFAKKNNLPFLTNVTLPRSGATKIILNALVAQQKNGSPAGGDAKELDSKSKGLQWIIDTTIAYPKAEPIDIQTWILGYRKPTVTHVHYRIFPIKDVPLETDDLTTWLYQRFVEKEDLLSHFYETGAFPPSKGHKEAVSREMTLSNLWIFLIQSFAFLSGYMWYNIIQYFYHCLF
Chain of UniProt Q15528 (Q15528 whole entry, looked up): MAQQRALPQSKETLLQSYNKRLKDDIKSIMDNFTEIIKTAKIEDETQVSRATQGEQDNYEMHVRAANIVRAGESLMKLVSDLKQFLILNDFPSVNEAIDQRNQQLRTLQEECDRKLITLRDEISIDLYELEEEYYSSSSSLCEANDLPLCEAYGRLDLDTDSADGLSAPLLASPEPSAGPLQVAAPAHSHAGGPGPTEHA
Chain of UniProt Q6UWB1 (Q6UWB1 whole entry, looked up): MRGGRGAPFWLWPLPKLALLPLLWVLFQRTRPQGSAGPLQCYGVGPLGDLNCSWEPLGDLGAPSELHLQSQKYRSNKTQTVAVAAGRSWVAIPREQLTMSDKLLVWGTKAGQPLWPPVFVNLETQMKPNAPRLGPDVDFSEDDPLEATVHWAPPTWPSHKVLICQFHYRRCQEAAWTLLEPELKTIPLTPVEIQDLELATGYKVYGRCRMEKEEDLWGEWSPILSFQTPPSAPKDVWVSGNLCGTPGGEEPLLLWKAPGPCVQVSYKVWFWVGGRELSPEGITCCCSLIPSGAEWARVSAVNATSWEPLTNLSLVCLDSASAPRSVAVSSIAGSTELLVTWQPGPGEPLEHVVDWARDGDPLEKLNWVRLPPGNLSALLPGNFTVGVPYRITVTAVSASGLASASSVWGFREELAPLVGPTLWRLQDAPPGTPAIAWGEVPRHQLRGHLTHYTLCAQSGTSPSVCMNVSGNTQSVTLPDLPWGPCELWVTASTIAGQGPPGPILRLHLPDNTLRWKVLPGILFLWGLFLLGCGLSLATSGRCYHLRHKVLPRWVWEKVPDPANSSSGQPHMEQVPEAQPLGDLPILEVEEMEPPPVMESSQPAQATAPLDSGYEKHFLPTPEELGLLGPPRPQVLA
Chain of UniProt Q6UB28 (Q6UB28 whole entry, looked up): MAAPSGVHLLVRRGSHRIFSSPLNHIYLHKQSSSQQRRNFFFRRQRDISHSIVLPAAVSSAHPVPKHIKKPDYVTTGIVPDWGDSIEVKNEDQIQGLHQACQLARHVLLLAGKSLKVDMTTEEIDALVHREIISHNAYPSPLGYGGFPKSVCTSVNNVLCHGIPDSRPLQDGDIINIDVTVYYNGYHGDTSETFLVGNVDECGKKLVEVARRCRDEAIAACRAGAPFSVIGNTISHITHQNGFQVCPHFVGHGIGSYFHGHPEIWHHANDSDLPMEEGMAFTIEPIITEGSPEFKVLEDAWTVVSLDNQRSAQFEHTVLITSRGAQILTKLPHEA
Chain of UniProt Q14680 (Q14680 whole entry, looked up): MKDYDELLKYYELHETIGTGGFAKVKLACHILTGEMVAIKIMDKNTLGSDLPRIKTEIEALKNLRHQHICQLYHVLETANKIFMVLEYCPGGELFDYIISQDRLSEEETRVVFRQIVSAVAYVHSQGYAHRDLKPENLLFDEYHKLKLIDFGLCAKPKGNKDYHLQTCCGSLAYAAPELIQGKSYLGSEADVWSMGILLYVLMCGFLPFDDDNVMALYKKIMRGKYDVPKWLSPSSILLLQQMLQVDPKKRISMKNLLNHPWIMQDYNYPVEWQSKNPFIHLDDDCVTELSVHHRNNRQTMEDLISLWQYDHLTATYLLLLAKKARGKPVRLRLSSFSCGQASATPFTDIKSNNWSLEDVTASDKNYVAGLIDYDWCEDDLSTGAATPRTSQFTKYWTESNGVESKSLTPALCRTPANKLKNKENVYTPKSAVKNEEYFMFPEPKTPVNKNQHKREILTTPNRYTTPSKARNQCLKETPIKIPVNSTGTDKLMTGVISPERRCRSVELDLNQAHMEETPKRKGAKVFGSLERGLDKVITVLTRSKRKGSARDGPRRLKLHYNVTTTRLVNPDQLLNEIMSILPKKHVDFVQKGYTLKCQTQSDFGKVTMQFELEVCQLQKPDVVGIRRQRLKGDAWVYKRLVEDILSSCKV
Chain of UniProt Q9H3U5 (Q9H3U5 whole entry, looked up): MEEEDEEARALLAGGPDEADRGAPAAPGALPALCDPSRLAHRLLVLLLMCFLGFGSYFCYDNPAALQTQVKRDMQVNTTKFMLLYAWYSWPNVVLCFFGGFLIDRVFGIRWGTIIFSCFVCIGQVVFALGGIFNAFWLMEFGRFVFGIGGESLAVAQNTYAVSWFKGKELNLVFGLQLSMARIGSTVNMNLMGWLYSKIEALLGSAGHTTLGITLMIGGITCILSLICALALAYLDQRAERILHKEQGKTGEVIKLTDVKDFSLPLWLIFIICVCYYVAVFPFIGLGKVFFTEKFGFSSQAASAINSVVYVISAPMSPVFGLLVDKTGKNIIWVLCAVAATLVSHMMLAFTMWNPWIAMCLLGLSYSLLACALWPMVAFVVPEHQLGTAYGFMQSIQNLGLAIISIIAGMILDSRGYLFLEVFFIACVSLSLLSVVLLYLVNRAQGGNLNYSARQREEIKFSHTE
Chain of UniProt Q96LU5 (Q96LU5 whole entry, looked up): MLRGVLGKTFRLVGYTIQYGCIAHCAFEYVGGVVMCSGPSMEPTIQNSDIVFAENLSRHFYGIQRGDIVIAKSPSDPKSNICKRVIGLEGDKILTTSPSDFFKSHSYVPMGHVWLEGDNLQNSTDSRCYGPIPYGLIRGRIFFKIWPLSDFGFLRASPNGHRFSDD
Chain of UniProt Q86UD3 (Q86UD3 whole entry, looked up): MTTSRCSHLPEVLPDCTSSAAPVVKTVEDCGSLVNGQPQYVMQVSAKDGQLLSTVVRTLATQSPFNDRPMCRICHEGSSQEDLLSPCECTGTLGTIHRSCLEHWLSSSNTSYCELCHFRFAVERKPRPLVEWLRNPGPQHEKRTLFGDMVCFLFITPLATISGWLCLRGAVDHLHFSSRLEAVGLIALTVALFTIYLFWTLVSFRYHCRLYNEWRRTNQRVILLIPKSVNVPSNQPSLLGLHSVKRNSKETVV
Chain of UniProt Q96PV6 (Q96PV6 whole entry, looked up): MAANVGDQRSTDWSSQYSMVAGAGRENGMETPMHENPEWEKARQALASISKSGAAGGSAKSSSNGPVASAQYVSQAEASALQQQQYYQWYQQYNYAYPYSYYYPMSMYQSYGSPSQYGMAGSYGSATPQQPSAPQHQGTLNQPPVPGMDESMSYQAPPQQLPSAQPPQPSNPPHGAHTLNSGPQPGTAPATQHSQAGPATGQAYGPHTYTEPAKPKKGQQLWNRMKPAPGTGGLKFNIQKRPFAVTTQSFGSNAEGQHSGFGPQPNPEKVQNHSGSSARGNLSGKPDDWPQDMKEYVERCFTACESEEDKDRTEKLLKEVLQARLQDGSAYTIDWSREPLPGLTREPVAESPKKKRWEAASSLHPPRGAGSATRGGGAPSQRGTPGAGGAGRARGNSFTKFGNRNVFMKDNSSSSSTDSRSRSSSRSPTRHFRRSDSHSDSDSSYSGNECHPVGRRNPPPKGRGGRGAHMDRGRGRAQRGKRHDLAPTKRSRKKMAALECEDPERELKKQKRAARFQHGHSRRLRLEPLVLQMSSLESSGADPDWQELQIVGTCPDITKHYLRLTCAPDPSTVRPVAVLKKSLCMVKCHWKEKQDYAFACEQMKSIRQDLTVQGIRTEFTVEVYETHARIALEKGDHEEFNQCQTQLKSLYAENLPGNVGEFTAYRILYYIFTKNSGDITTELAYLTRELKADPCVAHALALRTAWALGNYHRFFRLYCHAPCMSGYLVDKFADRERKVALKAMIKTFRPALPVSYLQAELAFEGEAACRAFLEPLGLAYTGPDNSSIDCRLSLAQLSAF
Chain of UniProt Q7L590 (Q7L590 whole entry, looked up): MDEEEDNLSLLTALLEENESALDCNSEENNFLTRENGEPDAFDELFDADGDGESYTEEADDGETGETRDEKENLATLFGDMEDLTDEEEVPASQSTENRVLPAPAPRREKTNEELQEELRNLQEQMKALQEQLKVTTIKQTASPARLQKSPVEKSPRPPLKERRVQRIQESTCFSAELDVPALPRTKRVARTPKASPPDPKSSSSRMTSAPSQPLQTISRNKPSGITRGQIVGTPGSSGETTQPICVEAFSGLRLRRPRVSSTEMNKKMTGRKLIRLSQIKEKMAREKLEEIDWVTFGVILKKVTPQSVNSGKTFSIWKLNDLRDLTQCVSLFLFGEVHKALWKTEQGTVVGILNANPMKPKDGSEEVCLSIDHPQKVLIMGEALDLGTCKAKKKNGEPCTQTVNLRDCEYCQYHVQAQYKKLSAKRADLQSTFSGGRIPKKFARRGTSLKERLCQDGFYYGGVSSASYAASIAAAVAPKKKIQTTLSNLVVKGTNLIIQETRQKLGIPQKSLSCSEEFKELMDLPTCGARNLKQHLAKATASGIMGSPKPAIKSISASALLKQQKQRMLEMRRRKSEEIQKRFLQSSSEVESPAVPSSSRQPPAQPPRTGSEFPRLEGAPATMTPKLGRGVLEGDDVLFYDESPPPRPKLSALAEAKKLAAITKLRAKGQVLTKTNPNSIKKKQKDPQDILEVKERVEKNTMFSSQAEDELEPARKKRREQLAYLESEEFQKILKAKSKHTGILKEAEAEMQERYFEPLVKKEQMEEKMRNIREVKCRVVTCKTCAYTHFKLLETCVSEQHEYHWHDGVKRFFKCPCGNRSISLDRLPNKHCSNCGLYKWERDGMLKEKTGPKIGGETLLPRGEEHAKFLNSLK
Chain of UniProt Q9BQD3 (Q9BQD3 whole entry, looked up): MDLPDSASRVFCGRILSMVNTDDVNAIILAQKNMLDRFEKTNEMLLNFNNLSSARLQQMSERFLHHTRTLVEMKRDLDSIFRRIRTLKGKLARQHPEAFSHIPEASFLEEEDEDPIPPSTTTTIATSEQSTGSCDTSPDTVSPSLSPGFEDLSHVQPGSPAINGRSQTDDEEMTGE

Compound in one experiment: CC[C@H](C)N1C=C(C2=C(C=C(C=C21)C3=CN=C(C=C3)N4CCNCC4)C(=O)NCC5=C(C=C(NC5=O)C)C)C
As to the kind of experiment: log2 fold change, soluble protein after heating vs DMSO (PISA); higher = thermal stabilisation; K562 cells, 10 uM, 30 min; active = over 0.2 and 3.5 SD of the protein, either way, in both replicates (recomputed). The method, boiled down:
(§1)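 Quantification of soluble protein used TMTpro 16plex LC-MS/MS, with channel sums equalised. Samples were the supernatant after 21,000xg for 90 min of pooled aliquots from K562 cells (2×10^6 cells/mL) treated with 10 μM compound for 30 min, heated for 3 min over 48°C-58°C, and extracted in PBS with 0.5% NP-40 at 4°C. Values, from duplicates, describe thermal stability against control samples on a log2 fold-change scale.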
As to LRBA, A0A494BZW2, the log2 fold change was 0.007 (inactive).
MED22 (UniProt Q15528): the log2 fold change is 0.097 (inactive).
The same measure, in the same setting: the value for ILRUN (UniProt Q9H6K1) was 0.024 (inactive); that for MFSD1 isoform 6 (UniProt Q9H3U5) was -0.01 (inactive); that for MAN2B2 (UniProt Q9Y2E5) was -0.005 (inactive).
With LENG8 (UniProt Q96PV6), the log2 fold change is -0.009 (inactive).
The same measure, in the same setting: for LUM (UniProt P51884) the value was -0.269 (inactive).
The same measure, in the same setting: for METAP1D (UniProt Q6UB28) the value was 0.051 (inactive); for MED8 isoform 2 (UniProt Q96G25), 0.046 (inactive); for MARK2 (UniProt E9PC69), 0.086 (inactive).
Regarding KMT2C isoform 3 (UniProt Q8NEZ4), the log2 fold change was -0.02 (inactive).
As for MELK (UniProt Q14680), the log2 fold change was 0.334 (inactive).
On to MED25 isoform 3 (UniProt Q71SY5), for which the log2 fold change was 0.027 (inactive).
On the same count and under the same terms, the value for ILF3 (UniProt Q12906) was 0.144 (inactive); that for ITM2B (UniProt Q9Y287) was -0.112 (inactive).
As to MAGEA8 (UniProt P43361), the log2 fold change was -0.075 (inactive).
Same read-out and setting: for MED17 (UniProt Q9NVC6) the value was -0.008 (inactive); for LPGAT1 (UniProt Q92604), 0.063 (inactive).
The same measure, in the same setting: for MFSD11 (UniProt O43934) the value was -0.108 (inactive); for MAP4K2 (UniProt Q12851), 0.298 (inactive); for IL27RA (UniProt Q6UWB1), -0.049 (inactive).
Take MED12 isoform 2 (UniProt Q93074): the log2 fold change is 0.091 (inactive).
Still for that read-out and setting: for MCM10 (UniProt Q7L590) the value was -0.034 (inactive); for MARCHF3 (UniProt Q86UD3), 0.018 (inactive); for MCOLN3 (UniProt Q8TDD5), -0.071 (inactive).
Still for that read-out and setting: the value for MASTL (UniProt Q96GX5) was 0.045 (inactive); that for MAPK14 (UniProt Q16539) was -0.067 (inactive); that for MAP4 isoform 5 (UniProt P27816) was -0.258 (inactive).
Same read-out and setting: for IMMP1L (UniProt Q96LU5) the value was -0.02 (inactive).

Compound in a further experiment: CC[C@H](C)[C@@H](C(=O)N[C@@H]([C@@H](C)O)C(=O)N[C@@H](CC(C)C)C(=O)[C@]1(CO1)C)NC(=O)[C@H]([C@@H](C)CC)N(C)C(=O)C [epoxomicin]
Described as above. In short, it runs like this:
as §1
Consider LRBA, A0A494BZW2, for which the log2 fold change is -0.03 (inactive).
Turning to MED22 (UniProt Q15528), the log2 fold change was 0.02 (inactive).
On to LRFN1 (UniProt Q9P244), for which the log2 fold change is -0.125 (inactive).
Same read-out and setting: for ILRUN (UniProt Q9H6K1) the value was 0.042 (inactive); for MFSD1 isoform 6 (UniProt Q9H3U5), 0 (inactive).
As for MAN2B2 (UniProt Q9Y2E5), the log2 fold change was -0.002 (inactive).
On the same count and under the same terms, for LENG8 (UniProt Q96PV6) the value was 0.101 (inactive); for MFSD8 (UniProt Q8NHS3), -0.021 (inactive); for LUM (UniProt P51884), -0.145 (inactive).
As to ITPRID2 (UniProt P28290), the log2 fold change was -0.109 (inactive).
Same read-out and setting: for METAP1D (UniProt Q6UB28) the value was 0.074 (inactive).
On to MED8 isoform 2 (UniProt Q96G25), for which the log2 fold change is -0.051 (inactive).
Consider MARK2 (UniProt E9PC69), for which the log2 fold change was 0.023 (inactive).
The same measure, in the same setting: the value for KMT2C isoform 3 (UniProt Q8NEZ4) was -0.004 (inactive); that for MELK (UniProt Q14680) was 0.077 (inactive); that for IP6K1 (UniProt Q92551) was 0 (inactive).
Still for that read-out and setting: the value for KIF3B (UniProt O15066) was -0.134 (inactive); that for ILF3 (UniProt Q12906) was 0.004 (inactive).
Still for that read-out and setting: the value for ITM2B (UniProt Q9Y287) was 0.028 (inactive); that for MED17 (UniProt Q9NVC6) was -0.015 (inactive).
For the target LPGAT1 (UniProt Q92604), the log2 fold change is 0.015 (inactive).
For MFSD11 (UniProt O43934), the log2 fold change is 0.03 (inactive).
KCNK5 (UniProt O95279): the log2 fold change is 0.046 (inactive).
On the same count and under the same terms, the value for IL27RA (UniProt Q6UWB1) was -0.178 (inactive).
With MED12 isoform 2 (UniProt Q93074), the log2 fold change was -0.17 (inactive).
The same measure, in the same setting: the value for MCM10 (UniProt Q7L590) was 0.148 (inactive); that for MARCHF3 (UniProt Q86UD3) was 0.036 (inactive).
Still for that read-out and setting: the value for KXD1 (UniProt Q9BQD3) was -0.077 (inactive); that for MASTL (UniProt Q96GX5) was 0.113 (inactive); that for MAP4 isoform 5 (UniProt P27816) was 0.134 (inactive).
Still for that read-out and setting: the value for IMMP1L (UniProt Q96LU5) was -0.015 (inactive).
